An excerpt weighted towards active compounds, which were near 3.7% of everything screened.
Sm TGR block: blocks Schistosoma mansoni thioredoxin glutathione reductase. Q962Y6. purified TGR, DTNB reduction, TNB absorbance 405 nm. Potency, µM (top dose mostly 114 µM), without a hit: at the top dose activity change, negative = inhibition, actives largely listed as inhibitors. 360,000 tested, 3% active; further: nearly all actives have a fitted effect of over 60% in size
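First, TGR (20 nM dispensed) and NADPH were mixed with compound. Second, a 15 min room-temperature incubation followed. Third, further NADPH and then DTNB were added to start the reaction. Finally, TNB absorbance was monitored kinetically.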
FMDV inh: blocks foot and mouth disease virus; Potency, µM (titrated, usually from 57.9 µM), inactives show at the top dose activity change, negative = inhibition, usual class: inhibitors; 410,000 tested, 1.2% active; FMDV antiviral cell-based qHTS; calls by dose curve; tested in HEK293T cells; further: read-out not given here; nearly all actives have a fitted effect of over 45% in size
RE007 growth inh: less growth of the S. pombe RE007 Vpr strain; S. pombe RE007 Vpr strain, BacTiter-Glo ATP luminescence, 24 h; Potency, µM (doses to about 92.2 µM), for the others: at the highest dose activity change, negative = less growth, hits mostly inhibitors; 360,000 tested, 0.21% active; active means well fitted falling curve with a large enough effect; inconclusive means small, poorly fitted or top-dose-only effect; inactive means no such curve, though single readings can be large or run the other way; further: nearly all actives have a fitted effect of over 50% in size
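Fission yeast RE007 carrying one integrated HIV-1 vpr copy, seeded at OD 0.01 in PMG+AL medium with 23 nL pinned compound. Grown 24 h at 30 degrees; viability read by BacTiter-Glo luminescence after 5 min.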
TbPYK inhibitor: blocks Trypanosoma brucei pyruvate kinase; TbPYK enzyme, Kinase-Glo Plus ATP luminescence, 45 min; AID 624173; 410,000 tested, 0.12% active; Potency, µM (highest dose often 76.8 µM), inactives show at the highest dose activity, negative = inhibition, most hits filed as inhibitors; further: nearly all actives have a fitted effect of over 50% in size
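T. brucei PYK with substrate was exposed to pin-transferred compounds across a concentration series, then started with 130 uM ADP (final). After 45 min at room temperature, Kinase-Glo Plus luminescence was read, normalized and curve-fitted.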
Active calls of the source: *; ? = inconclusive; / = no result shown; [ ] = remark or other dose. Unless noted, the call rests on the fitted dose curve; in most records, active means well fitted curve in the direction sought with a large enough effect; inconclusive means small, poorly fitted or top-dose-only effect, or another doubt; inactive means no such curve, though single readings can be large; an effect the other way counts as inactive or inconclusive. On the % scale 0 is the no-effect control and ±100 the full control effect; potency means the concentration at half of the fitted maximal effect.

SMILES	Sm TGR block	FMDV inh	RE007 growth inh	TbPYK inhibitor
Cc1ccccc1NC(=S)NNC(=O)c1cccnc1	-6.5%	-12.8%	-4.9%	4.47µM*
COc1ccc(O)c(/C=N/n2c(-c3ccco3)csc2=Nc2cccnc2)c1	-15.8%	?	8.5%	-1.4%
Cn1c2cc(B(O)O)sc2c2cnn(Cc3c(F)cccc3F)c(=O)c21	-14.3%	/	/	/
Cn1nc([N+](=O)[O-])nc1Sc1nnc(-c2ccccc2)o1	?	22.4µM*	2.2%	3.3%
COc1ccccc1/C=C/C=N/n1c(-c2n[nH]c3c2CCC3)n[nH]c1=S	3.7%	-21.9%	6.5%	?
Cc1cccc(NC(=O)Cn2nc(-c3ccco3)ccc2=O)c1C	31.6µM*	-26.4%	26.2%	-8.4%
CCCCc1c(-c2ccccc2F)ncn1CCc1ccccc1OC	/	?	-33.7%	3.0%
Cc1ccc(C(=O)O)cc1NC(=S)NC(=O)C(c1ccccc1)c1ccccc1	56.2µM*	-3.2%	10.0%	-5.6%
COCCn1nnnc1C(c1cc2cc(C)cc(C)c2[nH]c1=O)N1CCN(c2ccccc2F)CC1 (centres undefined)	39.8µM*	/	0.2%	-1.7%
COc1ccc(N(C)C(=S)Nc2ccc3nc(C)c(C)nc3c2)cc1	56.2µM*	-23.2%	-1.5%	-23.7%
C[C@@H]1CN(Cc2ccc3c(c2)CN(C(=O)CN2CCOc4ccccc4C2)CCO3)C[C@H](C)O1	/	-7.0%	/	/
Cc1nnnn1/C(=C\c1ccccc1)C(=O)OCC(=O)NC1CCCCC1	-4.5%	8.91µM*	2.8%	4.7%
O=C(NC[C@H]1CCCCN1)c1cc(OCC(F)(F)F)ccc1OCC(F)(F)F	/	-5.4%	/	/
Cc1ccccc1CS(=O)(=O)Cc1ccc(C(=O)NCc2ccccn2)o1	12.6µM*	11.1%	-7.0%	-3.8%
CC(C)(C)S(=O)N1Cc2ccc(CO)cc2[C@@H]1CCO (some centres undefined)	/	39.8µM*	10.2%	-6.3%
Cc1ccc(C(=O)Nc2ccccc2C(=O)OCc2cc(=O)n3nc(C(C)C)sc3n2)cc1	5.0%	-24.0%	/	3.1%
COc1ccc(/C=C2\SC(=O)NC2=S)cc1OC	17.8µM*	5.2%	-21.0%	-8.2%
CCOC(=O)C(C(=O)OCC)C(c1ccccc1)N1CCN(c2ccccc2)CC1 (centres undefined)	/	-42.6%	10.7%	-4.8%
COC(=O)N1C(=O)[C@](c2ccc(OC)cc2)(C(C)C)N1C(=O)OC	44.7µM*	-21.9%	-9.2%	0.8%
Cn1nnnc1SCc1ccc(C(=O)Nc2nccs2)cc1	9.6%	51.2%	-2.6%	2.8%
Cc1cc(C)n2cc(CSc3nnnn3-c3ccccc3)nc2n1	2.7%	-18.1%	-0.6%	-4.6%
CC1=NN(c2ccc(C)c(C)c2)C(=O)/C1=C\C=C\c1ccc([N+](=O)[O-])o1	0.0%	12.6µM*	-0.8%	-12.2%
O=C(OCn1ncc(Cl)c(Cl)c1=O)c1cccc(C(F)(F)F)c1	5.62µM*	14.1µM*	44.7µM*	8.5%
Cc1ccc(SCC(=O)OCC(=O)N2CCN(C(=O)c3ccco3)CC2)c(C)c1	44.7µM*	-5.8%	5.1%	1.4%
CN(Cc1ccccc1)C(=O)c1nc[nH]c1C(=O)N1CCc2ccccc2C1	35.5µM*	-8.9%	10.6%	-0.5%
SMILES	Sm TGR block	FMDV inh	RE007 growth inh	TbPYK inhibitor
CCc1ccc(NC(=O)c2cc3c(=O)n(Cc4cccs4)ccc3nc2C)cc1	8.6%	-17.3%	/	5.8%
Cn1nnnc1Sc1ncnc2scc(-c3ccsc3)c12	/	15.8µM*	/	-16.1%
COc1ccc(C2CC(=O)c3c(C)nc(N4CCN(C=O)CC4)nc3C2)c(OC)c1 (centres undefined)	-5.0%	?	/	4.2%
CCC1CN(C(=O)N2CCC(C(=O)NCCC3=CCCCC3)CC2)c2cc(C)ccc2O1 (centres undefined)	3.0%	?	/	-0.8%
Cc1cc(C)cc(NC(=O)CSc2nc(-c3cccc(Cl)c3)nc3c2Cc2c(CO)cnc(C)c2O3)c1	35.5µM*	-13.9%	/	-7.5%
O=C(NC1CCCCCC1)c1ccc(CS(=O)Cc2ccccc2Cl)o1 (centres undefined)	31.6µM*	16.2%	7.1%	3.3%
COC(=O)/C=C/c1ccc2c(c1)S(=O)(=O)N(Cc1ccc(OC)cc1)[C@H]2CC(=O)OC	/	2.2%	-6.2%	4.2%
CC(=O)c1ccc(N2C(=O)N(Cc3ccc(F)cc3)c3ccccc3S2(=O)=O)cc1	2.4%	19.7%	/	5.0%
N#Cc1ccc(NC(=O)C2Cc3ccccc3CN2S(=O)(=O)c2ccc(F)cc2)cc1 (centres undefined)	11.9%	-23.2%	/	0.0%
O=C(NCCN1CCOCC1)NC1(C(F)(F)F)Oc2ccc(Cl)cc2O1 (centres undefined)	8.7%	0.0%	0.5%	-8.2%
CCOc1ccc(Cl)cc1C(c1c(C)[nH][nH]c1=O)c1c(C)[nH][nH]c1=O	?	43.8%	18.2%	0.1%
CCOc1cc(C2C(C#N)=C(N)SC(N)=C2C#N)ccc1OCCN1CCOCC1	22.4µM*	/	-5.3%	-8.7%
N#CC(C#N)=Cc1ccc(O)c(O)c1	1.41µM*	0.0%	-0.6%[18.4 µM]	-3.0%
COc1ccccc1C(=O)Nc1c(C(=O)N2CCN(c3ccccc3F)CC2)oc2ccccc12	0.0%	0.0%	/	4.7%
CCOC(=O)c1c(C)oc2c1c(C(c1cccnc1)N1CCCCC1)c(O)c1ccccc12 (centres undefined)	0.708µM*	-6.4%	-5.1%	-8.3%
CCN(CC)C(=O)c1sc(NC(=O)Cc2cccs2)c(C#N)c1C	-8.0%	5.3%	-11.3%	0.2%
CCOC(=O)C1CCCN(C2CC(=O)N(c3ccccc3)C2=O)C1 (centres undefined)	?	-3.2%	?	-2.6%
Cc1ccc(NS(=O)(=O)c2ccc(-c3ccc(=O)[nH]n3)o2)cc1Cl	-3.8%	17.1%	11.4%	1.0%
O=C(NCCc1ccccn1)c1cc(-c2ccc(Cl)c(Cl)c2Cl)nc2ccccc12	-12.0%	39.8µM*	8.1%	-5.4%
O=C(CN1C(=O)/C(=C2\SC(=S)N(C3CCS(=O)(=O)C3)C2=O)c2ccccc21)Nc1ccc(F)cc1 (centres undefined)	-5.7%	12.6µM*	-2.5%	-6.6%
COCC(=O)Nc1cccc(-c2nc3cccnc3s2)c1	-3.4%	-13.4%	/	1.2%
CCOC(=O)C(C)NC(=O)c1c2c(nc3ccccc13)C(=O)N(C1CCCCC1)C2 (centres undefined)	-1.5%	-15.5%	/	-1.4%
COc1ccccc1N1CCN(c2ncnc3c2cnn3C)CC1	7.5%	-21.7%	/	-3.8%
Cc1[nH]c2ccccc2c1C(c1ccncc1)N1CCN(c2ccccc2F)CC1 (centres undefined)	3.55µM*	?	6.9%	-1.8%
Cc1ccc(S(=O)(=O)CCC(=O)N2CCN(c3ccc(Cl)cc3)CC2)cc1	12.6µM*	?	-4.4%	-1.8%
O=C(CSCc1ccco1)Nc1cc(C(F)(F)F)ccc1N1CCOCC1	22.4µM*	/	7.8%	-16.6%
C=C1CC[C@@H]2[C@](C)(CO)[C@H](O)CC[C@@]2(C)[C@@H]1C/C=C1/C(=O)OC[C@H]1O	/	-26.2%	/	/
